# Compound activity from PubChem BioAssay.
# KB-V1 cytotox: qHTS assay for MDR1-selective chemotherapeutics: Primary screen using the drug-selected MDR subline cells KB-V1; KB-V1 MDR cells viability, CellTiter-Glo, 72 h; Potency, µM (series often up to 46.1 µM), usual class: cytotoxic; 3.4% of 400,000 active; also: % is scaled to controls: 0 for no effect and ±100 for the full control effect; nearly all actives have a fitted effect of over 60% in size
#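 Potencies derive from concentration-effect curves fitted to normalized luminescence (CellTiter-Glo) of KB-V1 cells treated for 72 h at 37 degrees C in phenol-red-free DMEM containing 10% FBS.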
# SW480 rereplic: A quantitative high throughput screen for small molecules that induce DNA re-replication in SW480 colon adenocarcinoma cells | Potency, µM (titrated, usually from 46.1 µM), for inactives: at the top dose re-replication activation, actives largely listed as activators | 1.8% of 340,000 active | SW480 DNA re-replication, Hoechst DNA content imaging, 48 h; also: % of control where 0% means no effect; nearly all actives have a fitted effect of over 55% in size
#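 Cells (250 per well) received 23 nL compound or DMSO by pin tool and were kept 48 hr at 37 C, 5% CO2. Nuclei were then stained with Hoechst for 40 min and scanned for DNA content.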
# KB-3-1 tox: qHTS assay for MDR1-selective chemotherapeutics: Primary screen using the parental adenocarcinoma cell KB-3-1; KB-3-1 viability, CellTiter-Glo ATP luminescence, 72 h; 1.4% of 400,000 active; Potency, µM (titrated, usually from 46.1 µM), hits mostly cytotoxic; also: % is scaled to controls: 0 for no effect and ±100 for the full control effect; nearly all actives have a fitted effect of over 60% in size
#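 Multi-concentration cytotoxicity screen in KB-3-1 cells grown in DMEM lacking phenol red with 10% FBS. After 72 h at 37 °C with compound, ATP-dependent luminescence was recorded.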
# MCF10A rerep: A quantitative high throughput screen for small molecules that induce DNA re-replication in MCF 10a normal breast cells | AID 624296, 2012 | 2.9% of 350,000 active | MCF 10A DNA re-replication, Hoechst nuclear intensity, 48 h | Potency, µM (titrated, usually from 46.1 µM), for the others: top-dose activity, positive = re-replication, actives largely listed as activators; also: % of control where 0% means no effect; nearly all actives have a fitted effect of over 50% in size
# PTAP TSG101 blk: qHTS Assay for Iinhibitors of HIV-1 Budding by Blocking the Interaction of PTAP/TSG101; 340,000 tested, under 10 active; Fluorescence polarization, FITC-PTAP peptide / Tsg101 binding; Potency, µM (series often up to 115 µM), without a hit: at the top dose activity change, negative = inhibition, usual class: inhibitors; active = well fitted inhibition curve with a large enough effect in the main read-out, with a control signal flat, not every such curve was filed as active; inconclusive = small, poorly fitted or top-dose-only effect, or effect the other way, or a change in a side signal; inactive = no such curve, though single readings can be large or run the other way; also: % of control where 0% means no effect
# Target sequence (Q99816 whole entry, looked up): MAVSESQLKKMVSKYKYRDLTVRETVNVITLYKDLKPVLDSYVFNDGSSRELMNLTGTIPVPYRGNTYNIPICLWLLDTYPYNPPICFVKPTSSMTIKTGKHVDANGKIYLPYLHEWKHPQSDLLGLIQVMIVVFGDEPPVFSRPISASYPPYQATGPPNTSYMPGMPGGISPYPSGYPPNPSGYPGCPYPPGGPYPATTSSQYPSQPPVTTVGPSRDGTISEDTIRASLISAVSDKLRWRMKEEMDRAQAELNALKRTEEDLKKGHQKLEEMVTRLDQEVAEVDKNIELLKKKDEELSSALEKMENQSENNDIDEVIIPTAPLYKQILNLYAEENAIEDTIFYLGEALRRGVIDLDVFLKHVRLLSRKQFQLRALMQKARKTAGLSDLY
#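 Compounds were pin-transferred onto Tsg101 binding domain (10 uM final) in HEPES pH 7.5 buffer, then FITC-PTAP peptide was added at 50 nM final. After 20 min at RT, polarization reported peptide displacement across a qHTS concentration series.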
# PINK1 expr mod: A Quantitative High throughput Screen to Identify Chemical Modulators of PINK1 Expression; 0.2% of 410,000 active; Potency, µM (titrated, usually from 76.6 µM), inactives show top-dose activation (PINK1 increase), most hits filed as activators; PINK1 immunofluorescence, high-content cytometry, 24 h; AID 624263, 2012; active = well fitted activation curve with a large enough effect; inconclusive = small, poorly fitted or top-dose-only effect; cell line not stated here; also: % of control where 0% means no effect; nearly all actives have a fitted effect of over 65% in size
#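 PINK1 protein, normally rapidly degraded, was detected by immunofluorescence after 24 hour compound treatment of a stable cell line. Titration data (5 concentrations) came from laser-scanning cytometry, with CCCP-treated wells as controls.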
# * marks the source's active call; other numbers are inactive results; i = inactive; ? = inconclusive; · = no result given; ! = repeats disagree; [ ] = another dose, or the depositor's remark. Only some compounds are listed: those with a hit (about 6.8% of all), similar ones and a draw of the others. Unless noted, calls follow the shape of the dose curve; as a rule, active = well fitted curve in the direction sought with a large enough effect; inconclusive = small, poorly fitted or top-dose-only effect, or another doubt; inactive = no such curve, though single readings can be large; an effect the other way counts as inactive or inconclusive. Potency is read from the fitted curve at half-maximal effect.
SMILES,KB-V1 cytotox,SW480 rereplic,KB-3-1 tox,MCF10A rerep,PTAP TSG101 blk,PINK1 expr mod
CCOc1cc2c3c(c1)C1(Nc4ccccc4S1)C(=O)N3C(C)(C)CC2C (stereo not given),i,?,i,20.6µM*,-3.0%,?
O=C(COC(=O)c1cc([N+](=O)[O-])ccc1Cl)NC1CCCC1,i,-3.4%,?,-2.7%,-2.0%,-1.8%
CC(C)OCCCN(Cc1ccco1)C(=O)c1cc2c(s1)-c1ccccc1OC2,9.2µM*,·,16.4µM*,·,·,3.9%
Cc1noc(C)c1COc1ccc(C(=O)N2CCN(S(=O)(=O)c3ccc(F)cc3)CC2)cc1,8.2µM*,-8.6%,i,1.1%,-3.6%,-0.8%
Cc1csc[n+]1CC(=O)c1ccc(I)cc1,i,·,i,·,·,·
O=c1cc(N2CCN(Cc3ccccc3)CC2)[nH]c(=O)n1Cc1ccc(F)cc1,i,0.9%,i,-3.1%,-2.1%,8.2%[38.3 µM]
COc1ccc(CCn2c3c(c(=O)[nH]c2=S)CN(Cc2ccccc2)CN3)cc1OC,·,·,·,·,·,-0.3%
O=C(Nc1ccc2c(c1)CCC2)c1ccc(F)c(S(=O)(=O)N2CCOCC2)c1,3.26µM*,?,?,11.0%,1.4%,3.1%
CN(C)c1cccc(-c2nnc(N3CCC(C(N)=O)CC3)s2)c1,i,·,i,·,·,·
Oc1c(C(c2ccccc2Cl)N2CCC(O)CC2)sc2nc(-c3ccco3)nn12 (stereo not given),i,·,i,·,·,-0.7%
COc1ccc(CS(=O)(=O)/C(Cl)=C(/Cl)C(=O)Nc2ccc(OC)nc2)cc1,3.66µM*,0.82µM*,?,0.411µM*,-1.2%,-3.0%
CCN(CC)S(=O)(=O)c1ccc(Cl)c(NC(=S)NC(=O)C2CCCC2)c1,i,4.61µM*,i,?,-7.0%,?
O=C(/C=C/C(Cl)(Cl)Cl)Nc1ccc(Cl)cc1,?,?,?,?,1.2%,-0.3%
COc1ccc(-n2ncc3c(=O)n(CC(=O)NC(C)C)cnc32)cc1,i,-4.9%,i,0.92µM*,-3.1%,0.0%
CCCCc1cc(=O)oc2cc(C)c(CN3CCCC3)c(O)c12,18.4µM*,5.3%,i,?,-2.8%,6.3%[38.3 µM]
COc1ccc2c(c1OC)c(=O)n1c3ccc(OC(C)C(=O)NCCN4CCOCC4)cc3c3ccnc2c31 (stereo not given),i,?,i,-5.2%,-6.3%,0.2%
CC(=O)c1ccc(N2C(=O)N(Cc3cccc(C(F)(F)F)c3)c3ccccc3S2(=O)=O)cc1,i,·,?,·,·,-0.4%
Cc1c(C(=O)Nc2ccc3c(c2)OCCO3)oc2ccc(Br)cc12,20.6µM*,-1.3%,i,2.5%,5.3%,4.1%
CCCc1nn(C)c(C(=O)Nc2ccccc2)c1Cl,18.4µM*,-2.2%,i,14.6%,-0.2%,0.2%
CNC(=O)/C(C#N)=C/c1c(N2CCN(c3ccc(OC)cc3)CC2)nc2c(C)cccn2c1=O,i,-1.2%,i,20.6µM*,-2.0%,-0.3%
Cc1ccc(N2C(=O)CSC23C(=O)N(CC(=O)NCCc2ccccc2)c2ccccc23)cc1 (stereo not given),i,·,i,·,·,-5.3%
Cc1ccc(C)c(S(=O)(=O)C(C#N)c2nc3ccccc3nc2N2CC(C)OC(C)C2)c1 (stereo not given),?,?,18.4µM*,?,-1.8%,?
Cn1cnc2c(=O)oc3ccc(S(=O)(=O)N4CCN(c5cccc(Cl)c5)CC4)cc3c21,i,·,i,·,·,-0.4%
CCc1nc(NC(C)(C)C)c2cnn(-c3ccccc3)c2n1,i,?,i,23.1µM*,-0.9%,12.8%
O=C(c1ccccc1)c1ccc(Cn2cc(-c3ccccc3)nn2)cc1,0.651µM*!,0.0%,?,10.1%,·,0.2%
COc1ccc(-c2ccc(NS(=O)(=O)c3ccc(OC)c(OC)c3)cc2)nn1,i,·,i,·,·,2.1%
